# In PubChem BioAssay (NCATS):
# Where “and” joins values, the source holds several entries; their conditions need not be identical. Equal values may be shown once. Records with an inconclusive call do not appear. A call without a number means that no potency is given here. Values without a mark were called inactive. Calls of active or inactive are those of the source. Unless noted, calls follow the shape of the dose curve; as a rule, active = well fitted curve in the direction sought with a large enough effect; inconclusive = small, poorly fitted or top-dose-only effect, or another doubt; inactive = no such curve, though single readings can be large; an effect the other way counts as inactive or inconclusive.
# Assay: P-glycoprotein substrates identified in KB-3-1 adenocarcinoma cell line, qHTS therapeutic library screen (AID 1346986); also: nearly all actives have a fitted effect of over 60% in size
# Details: KB-3-1 parental cells viability, CellTiter-Glo, 72 h; series mostly up to 44.5 µM; activity change, negative = cytotoxicity: at the top concentration
# Summary of the method: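 Using luminescence to quantify ATP, parental and P-gp-overexpressing KB cells were compared after 72 h compound titration. KB-8-5-11 was also run with the P-gp inhibitor tariquidar.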
row,SMILES,outcome
1,Cc1cnc(C(=O)O)c[n+]1[O-],inactive
2,CCN(CC)CCNC(=O)c1ccc(N)cc1,inactive
3,CCOC(=O)O[C@]1(C(=O)OCCl)CC[C@@H]2[C@H]3CCC4=CC(=O)C=C[C@]4(C)[C@@H]3[C@@H](O)C[C@@]21C,inactive
4,CC(=O)CCCCn1c(=O)c2c(ncn2C)n(C)c1=O,inactive
5,CCN1CCC[C@H]1CNC(=O)c1cc(S(N)(=O)=O)ccc1OC,inactive
6,O=C(O)CCc1nc(-c2ccccc2)c(-c2ccccc2)o1,inactive

# Assay: P-glycoprotein substrates identified in KB-8-5-11 adenocarcinoma cell line, qHTS therapeutic library screen (AID 1346987); also: nearly all actives have a fitted effect of over 65% in size; also: potency is read from the fitted curve at half-maximal effect
# Details: KB-8-5-11 (P-gp overexpressing) viability, CellTiter-Glo, 72 h; series mostly up to 44.5 µM; activity change, negative = cytotoxicity: at the top concentration
# Summary of the method: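 Human cervical adenocarcinoma KB-8-5-11 cells, selected in colchicine to over-express P-gp and assayed without it, were exposed for 72 h to titrated compounds. An ATP-based luminescent viability signal gave AC50.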
SMILES,Potency,"activity change, negative = cytotoxicity",outcome
CC(C(=O)O)c1ccc(-c2ccccc2)c(F)c1 (stereo not drawn),inactive,,
O=C1NCC2(CCN(CCc3ccccc3)CC2)O1,,16.9%,
COC(=O)[C@@H]1[C@H]2C[C@H]3c4[nH]c5ccccc5c4CCN3C[C@@H]2CC[C@@H]1O,inactive,,
O=C(O)Cc1cccc2ccccc12,inactive,,
O=C1NC(=O)C(c2ccccc2)(c2ccccc2)N1,,-5.96%,
Cc1cnc(C(=O)O)c[n+]1[O-],inactive,,
Cc1cccc(C)c1OCC(C)N (stereo not drawn),,-32.8%,
CCN(CC)CCNC(=O)c1ccc(N)cc1,inactive,,
NCCS,inactive,,
CC1(C)O[C@H]2C[C@@H]3[C@H]4CCC5=CC(=O)C=C[C@]5(C)[C@@]4(F)[C@@H](O)C[C@]3(C)[C@]2(C(=O)CO)O1,,,inactive
CCOC(=O)O[C@]1(C(=O)OCCl)CC[C@@H]2[C@H]3CCC4=CC(=O)C=C[C@]4(C)[C@@H]3[C@@H](O)C[C@@]21C,,,inactive
COc1ccccc1N1CCN(CCCNc2cc(=O)n(C)c(=O)n2C)CC1,inactive,,
CN(C)CCC(c1ccccc1)c1ccccn1 (stereo not drawn),inactive,,
COCCCCC(=NOCCN)c1ccc(C(F)(F)F)cc1,20.9 µM (active),,
CC(=O)CCCCn1c(=O)c2c(ncn2C)n(C)c1=O,inactive,,
OC[C@@H](O)[C@H](O)[C@H](O)[C@@H](O)CO,inactive,,
O=c1[nH]cnc2c1ncn2[C@H]1CC[C@@H](CO)O1,inactive,,

SMILES,Potency,"activity change, negative = cytotoxicity",outcome
CCCCC1C(=O)N(c2ccccc2)N(c2ccccc2)C1=O,inactive,,
O=C(NCCN1CCOCC1)c1ccc(Cl)cc1,inactive,,
CC(C)(C)c1ccc(C(O)CCCN2CCC(C(O)(c3ccccc3)c3ccccc3)CC2)cc1 (stereo not drawn),13 µM (active) and 18.4 µM (active),,
CCN1CCC[C@H]1CNC(=O)c1cc(S(N)(=O)=O)ccc1OC,inactive,,
O=C(O)c1cc(-c2ccccc2)nc2ccccc12,inactive,,
NC(N)=Nc1nc(CSCC/C(N)=N/S(N)(=O)=O)cs1,,1.31%,
CC(C)NCC(O)COc1cccc2[nH]ccc12 (stereo not drawn),inactive,,
CC1=C(/C=C/C(C)=C/C=C/C(C)=C/C(=O)Nc2ccc(O)cc2)C(C)(C)CCC1,23.1 µM (active),,
C[C@@H](O)[C@H]1C(=O)N2C(C(=O)O)=C(S[C@@H]3CN[C@H](C(=O)N(C)C)C3)[C@H](C)[C@H]12,,-1.23%,
CC(=O)N[C@@H](CS)C(=O)O,,4.14%,
CC[C@]1(O)C[C@@H]2CN(CCc3c([nH]c4ccccc34)[C@@](C(=O)OC)(c3cc4c(cc3OC)N(C)[C@H]3[C@@](O)(C(=O)OC)[C@H](OC(C)=O)[C@]5(CC)C=CCN6CC[C@]43[C@@H]65)C2)C1,5.8 µM (active) and 5.17 µM (active) and 1.16 µM (active),,
CC(=O)c1ccc(S(=O)(=O)NC(=O)NC2CCCCC2)cc1,,0.344%,
CCN(CC)C(=O)c1ccc(O)c(OC)c1,inactive,,
O=C(O)CCc1nc(-c2ccccc2)c(-c2ccccc2)o1,inactive,,
CCCNC(=O)NS(=O)(=O)c1ccc(Cl)cc1,inactive,,
CCN(CC)CCOC(=O)c1ccc(N)cc1,,-2.84% [at 17.3 µM],

# Assay: Natriuretic polypeptide receptor (hNpr1) antagonism - Pilot counterscreen GloSensor control cell line (AID 1347045; calls by dose curve)
# Details: HEK293 cGMP GloSensor cells, SNP-stimulated luminescence, 20 min; series mostly up to 38.3 µM; activity change, negative = inhibition: at the top concentration
# Summary of the method: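 The SNP-driven cGMP luminescence signal (50 uM, 20 min, room temperature) was measured in GloSensor HEK293 control cells. Compounds were tested as a LOPAC titration series and preincubated for 30-50 min.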
SMILES,"activity change, negative = inhibition [%]",Potency
O=C1NCC2(CCN(CCc3ccccc3)CC2)O1,-1.18,
C[N+](C)(C)CCCCCC[N+](C)(C)C,,inactive
O=C1NC(=O)C(c2ccccc2)(c2ccccc2)N1,,inactive
CCN(CC)CCNC(=O)c1ccc(N)cc1,2.86,
NCCS,1.15,
COc1ccccc1N1CCN(CCCNc2cc(=O)n(C)c(=O)n2C)CC1,-12.8,
CN(C)CCC(c1ccccc1)c1ccccn1 (stereo not drawn),-4.75,
O=C(NCCN1CCOCC1)c1ccc(Cl)cc1,-9.19,
CCCCCN(C)CCC(O)(P(=O)(O)O)P(=O)(O)O,5.18,
CCN1CCC[C@H]1CNC(=O)c1cc(S(N)(=O)=O)ccc1OC,5.88,
Clc1ccc(Cn2c(CN3CCCC3)nc3ccccc32)cc1,18.2,
CC(C)NCC(O)COc1cccc2[nH]ccc12 (stereo not drawn),2.32,
CC1=C(/C=C/C(C)=C/C=C/C(C)=C/C(=O)Nc2ccc(O)cc2)C(C)(C)CCC1,-11.2,
CC(=O)N[C@@H](CS)C(=O)O,10.1,
CC(=O)c1ccc(S(=O)(=O)NC(=O)NC2CCCCC2)cc1,15.1,
CCN(CC)C(=O)c1ccc(O)c(OC)c1,0.74,
O=C(O)CCc1nc(-c2ccccc2)c(-c2ccccc2)o1,6.12,
CCCNC(=O)NS(=O)(=O)c1ccc(Cl)cc1,-4.09,
CCN(CC)CCOC(=O)c1ccc(N)cc1,6.17,
